# Source: PubChem BioAssay (Tox21)
# Unmarked numbers belong to inactive results. Inconclusive results are not listed. Where a call stands in place of a potency, no number is given. The source made the active and inactive calls. Unless noted, the call rests on the fitted dose curve.
# What was measured:
# [1] = qHTS assay to identify small molecule agonists of the sonic hedgehog signaling (Shh) pathway (AID 1259368);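 further: NIH/3T3-derived 3T3Gli1-Luc cells carrying a stable Gli1-driven firefly luciferase reporter; series mostly up to about 92 µM; nearly all actives have a fitted effect of over 15% in size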
# Procedure, shortened: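 Following a 24 hr incubation with DMSO-dissolved compounds at 37 C, 5% CO2, Gli1-Luc NIH/3T3-derived cells received luciferase reagent for 30 min at room temperature prior to luminescence measurement.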
# [2] = qHTS assay to identify small molecule antagonists of the sonic hedgehog signaling (Shh) pathway (AID 1259369); further: nearly all actives have a fitted effect of over 45% in size
# Procedure, shortened: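 Read-out is luminescence from a firefly luciferase gene controlled by the Gli1 response element, in 3T3Gli1-Luc cells pre-incubated 4hr then exposed to compounds and conditioned medium for 24hr.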
# [3] = biological target: Estrogen receptor beta (Homo sapiens) (UniProt Q92731); assay: qHTS assay to identify small molecule agonists of the estrogen receptor beta (ER-beta) signaling pathway (AID 1259377; active means well fitted activation curve with a large enough effect in the signal ratio in the repeat runs, not every such curve was filed as active; the % refers to the signal ratio)
# Chain of Estrogen receptor beta (Homo sapiens) (Q92731 whole entry, looked up): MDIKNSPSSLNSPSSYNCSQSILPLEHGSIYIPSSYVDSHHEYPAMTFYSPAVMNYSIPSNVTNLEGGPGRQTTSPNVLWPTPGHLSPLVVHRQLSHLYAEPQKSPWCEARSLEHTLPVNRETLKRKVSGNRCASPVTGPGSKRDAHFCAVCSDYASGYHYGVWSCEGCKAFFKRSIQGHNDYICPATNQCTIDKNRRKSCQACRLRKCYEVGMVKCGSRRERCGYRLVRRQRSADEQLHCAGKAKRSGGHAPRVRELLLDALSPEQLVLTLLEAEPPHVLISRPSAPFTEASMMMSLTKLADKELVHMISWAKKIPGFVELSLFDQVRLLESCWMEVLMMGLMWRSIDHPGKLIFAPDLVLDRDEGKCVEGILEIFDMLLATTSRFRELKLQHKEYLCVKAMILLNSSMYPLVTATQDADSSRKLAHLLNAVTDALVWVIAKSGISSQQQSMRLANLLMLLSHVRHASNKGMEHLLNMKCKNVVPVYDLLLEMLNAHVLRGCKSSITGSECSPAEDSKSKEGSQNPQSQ
# Procedure, shortened: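 Beta-lactamase reporter readout: fluorescence of LiveBLAzer B/G FRET substrate after 2 h at room temperature, following 16 h compound treatment of ER-beta-UAS-bla HEK293T cells at 37C in 2% charcoal-stripped FBS medium.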
# [4] = biological target: Estrogen receptor beta (Homo sapiens) (UniProt Q92731); assay: qHTS assay to identify small molecule antagonists of the estrogen receptor beta (ER-beta) signaling pathway (AID 1259378; active means well fitted inhibition curve with a large enough effect in the signal ratio in the repeat runs, not every such curve was filed as active; the % refers to the signal ratio)
# Procedure, shortened: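 Antagonist mode: compounds added to beta-lactamase reporter HEK293T ER-beta-UAS cells stimulated with E2 (1nM final), 16 hr at 37C. LiveBLAzer B/G FRET substrate, 2 hours room temperature, fluorescence read-out.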
# [5] = qHTS assay to identify small molecule agonists of the androgen receptor (AR) signaling pathway in the presence of an antagonist - cell viability counter screen (AID 1259379; active means well fitted curve in the direction sought with a large enough effect in the repeat runs; an effect the other way counts as inactive or inconclusive;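 further: MDA-kb2 human breast cancer cells carrying an MMTV luciferase reporter; series mostly up to about 92 µM; nearly all actives have a fitted effect of over 25% in size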)
# Procedure, shortened: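 Each compound was tested at 15 concentrations on MDA-kb2 cells in the presence of 3.0uM nilutamide. Viability was measured by CellTiter-Fluor fluorescence after a 16 hr incubation at 37C in a CO2-free atmosphere.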
# [6] = qHTS assay to identify small molecule agonists of the estrogen receptor beta (ER-beta) signaling pathway - cell viability counter screen (AID 1259380; active means well fitted curve in the direction sought with a large enough effect in the repeat runs; an effect the other way counts as inactive or inconclusive; further: nearly all actives have a fitted effect of over 30% in size)
# Procedure, shortened: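 Compounds dissolved in DMSO were pin-transferred onto ER-beta-UAS-bla HEK293T cells that had settled 6 hr, and exposure ran 16 hr at 37C. Following the reporter read, CellTiter-Glo luminescence after 30 min at room temperature indicated cytotoxicity.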
# [7] = qHTS assay to identify small molecule antagonists of the estrogen receptor beta (ER-beta) signaling pathway - cell viability counter screen (AID 1259382; active means well fitted curve in the direction sought with a large enough effect in the repeat runs; an effect the other way counts as inactive or inconclusive;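 further: HEK293T cells carrying ER-beta-UAS-bla reporter stimulated with estradiol; series mostly up to about 92 µM; nearly all actives have a fitted effect of over 55% in size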)
# Procedure, shortened: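 CellTiter-Glo ATP luminescence measured after the LiveBLAzer read in the same wells; ER-beta-UAS-bla HEK293T cells, 16 hr compound treatment with 1nM 17-beta-estradiol agonist at 37C, 5% CO2.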
# [8] = biological target: Androgen receptor (Homo sapiens) (UniProt P10275); assay: qHTS assay to identify small molecule agonists of the androgen receptor (AR) signaling pathway in the presence of an antagonist (AID 1259381); further: nearly all actives have a fitted effect of over 15% in size; further: potency means the concentration at half of the fitted maximal effect
# Chain of Androgen receptor (Homo sapiens) (P10275 whole entry, looked up): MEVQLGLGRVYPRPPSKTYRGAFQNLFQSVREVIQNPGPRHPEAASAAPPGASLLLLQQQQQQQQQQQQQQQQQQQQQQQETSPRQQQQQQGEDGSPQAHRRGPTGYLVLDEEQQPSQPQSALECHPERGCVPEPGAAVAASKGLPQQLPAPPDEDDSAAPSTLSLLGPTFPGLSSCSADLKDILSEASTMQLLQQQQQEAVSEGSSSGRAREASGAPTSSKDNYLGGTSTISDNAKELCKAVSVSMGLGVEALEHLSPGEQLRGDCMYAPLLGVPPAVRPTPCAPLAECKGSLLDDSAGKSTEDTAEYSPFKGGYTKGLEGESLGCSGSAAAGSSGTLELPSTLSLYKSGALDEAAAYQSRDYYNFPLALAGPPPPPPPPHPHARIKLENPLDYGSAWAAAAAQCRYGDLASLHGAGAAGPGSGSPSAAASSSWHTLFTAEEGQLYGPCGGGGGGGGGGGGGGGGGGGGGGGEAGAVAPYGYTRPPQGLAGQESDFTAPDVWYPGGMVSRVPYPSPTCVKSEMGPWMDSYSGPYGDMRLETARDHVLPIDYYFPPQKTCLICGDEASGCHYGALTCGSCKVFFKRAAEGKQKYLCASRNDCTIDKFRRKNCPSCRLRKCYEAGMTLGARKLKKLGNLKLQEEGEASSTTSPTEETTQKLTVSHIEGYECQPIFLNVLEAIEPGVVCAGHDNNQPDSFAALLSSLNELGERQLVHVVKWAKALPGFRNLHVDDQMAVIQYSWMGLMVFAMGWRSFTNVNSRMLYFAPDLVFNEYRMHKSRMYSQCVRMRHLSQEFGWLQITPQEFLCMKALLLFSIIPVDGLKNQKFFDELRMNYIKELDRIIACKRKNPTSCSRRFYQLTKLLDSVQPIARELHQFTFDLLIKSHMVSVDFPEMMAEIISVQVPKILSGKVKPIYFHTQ
# Procedure, shortened: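 Plated MDA-kb2 cells (3,000/well) were pre-incubated 5hr, given nilutamide (3.0uM final) or buffer, then dosed with compounds in DMSO at 15 concentrations. Luciferase activity was quantified by luminescence after 16hr at 37C.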
# [9] = biological target: Estrogen receptor (Homo sapiens) (UniProt P03372); assay: qHTS assay to identify small molecule agonists of the estrogen receptor alpha (ER-alpha) signaling pathway in the presence of an antagonist (AID 1259383); further: top concentration of the series differs between compounds; nearly all actives have a fitted effect of over 15% in size
# Chain of Estrogen receptor (Homo sapiens) (P03372 whole entry, looked up): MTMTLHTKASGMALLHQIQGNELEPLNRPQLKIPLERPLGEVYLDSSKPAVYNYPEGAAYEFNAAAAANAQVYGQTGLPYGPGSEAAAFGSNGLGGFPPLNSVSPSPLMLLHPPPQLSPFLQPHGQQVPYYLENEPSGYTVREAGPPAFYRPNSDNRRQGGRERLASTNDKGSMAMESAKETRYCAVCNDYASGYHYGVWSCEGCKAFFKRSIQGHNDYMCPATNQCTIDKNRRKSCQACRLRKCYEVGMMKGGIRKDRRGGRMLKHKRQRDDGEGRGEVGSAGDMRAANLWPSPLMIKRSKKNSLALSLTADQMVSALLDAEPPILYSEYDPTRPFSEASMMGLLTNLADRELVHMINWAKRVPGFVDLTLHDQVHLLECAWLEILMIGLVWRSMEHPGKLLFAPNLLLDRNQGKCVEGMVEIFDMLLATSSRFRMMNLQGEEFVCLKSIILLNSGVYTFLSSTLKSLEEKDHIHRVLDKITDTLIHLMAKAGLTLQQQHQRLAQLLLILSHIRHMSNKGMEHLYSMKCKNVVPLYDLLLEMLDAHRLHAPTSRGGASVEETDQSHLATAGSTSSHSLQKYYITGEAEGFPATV
# Procedure, shortened: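 Luminescent ERE-luciferase reporter, VM7Luc4E2 cells (endogenous ER-alpha); 10.0nM ICI-182,780 final; 15-point compound titration; 22hr at 37C; ONE-Glo, 30min RT.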
# [10] = qHTS assay to identify small molecule agonists or antagonists of the thyroid stimulating hormone receptor (TSHR) signaling pathway - wild type cell line counter screen (AID 1259384)
# Procedure, shortened: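 Counter screen in untransfected Hek293: compounds (15-point titration, triplicate) plus phosphodiesterase inhibitor Ro20-1724 added after 18 h plating; 30 min RT. Intracellular cAMP via competitive d2/cryptate immunoassay, 1 h incubation.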
structure (smiles),measurement,setting,value
COC(=O)c1ccc(C)cc1C1=NC(C)(C(C)C)C(=O)N1 (stereo unspecified),outcome,[1],inactive
same,Potency,[2],inactive
same,outcome,[3],inactive
same,outcome,[4],inactive
same,Potency,[5],inactive
same,Potency,[6],inactive
same,Potency,[7],inactive
COC(=O)CC(C)=O,outcome,[1],inactive
same,Potency,[2],inactive
same,outcome,[3],inactive
same,outcome,[4],inactive
same,Potency,[5],inactive
same,Potency,[6],inactive
same,Potency,[7],inactive
ClC(Cl)(Br)Br,outcome,[1],inactive
same,Potency,[2],inactive
same,outcome,[3],inactive
same,outcome,[4],inactive
same,Potency,[5],inactive
same,Potency,[6],inactive
same,Potency,[8],inactive
same,Potency,[7],inactive
same,Potency,[9],inactive
same,outcome,[10],inactive
NS(=O)(=O)c1cc(C(=O)NN2C[C@H]3[C@H]4CCC(C4)[C@H]3C2)ccc1Cl,outcome,[1],inactive
same,Potency,[2],inactive
same,outcome,[3],inactive
same,outcome,[4],inactive
same,Potency,[5],inactive
same,Potency,[6],inactive
same,Potency,[8],inactive
same,Potency,[7],inactive
same,Potency,[9],inactive
same,outcome,[10],inactive
NCCCNCCSP(=O)(O)O,activity change,[1],-0.244% [at 8.39 µM]
same,"activity change, negative = inhibition",[2],21.5% [at 8.39 µM]
same,activation,[3],-1.24% [at 8.39 µM]
same,"activity, negative = inhibition",[4],13.1% [at 8.39 µM]
same,"activity change, negative = cytotoxicity",[5],9.45% [at 8.39 µM]
same,"activity change, negative = cytotoxicity",[6],0.895% [at 8.39 µM]
same,"activity change, negative = cytotoxicity",[7],1.8% [at 8.39 µM]
same,activation,[9],-0.349% [at 8.39 µM]
CCS(=O)(=O)c1ccc(OC)c(C(=O)OC)c1,outcome,[1],inactive
same,Potency,[2],inactive
same,outcome,[3],inactive
same,outcome,[4],inactive
same,Potency,[5],inactive
same,Potency,[6],inactive
same,Potency,[7],inactive
same,Potency,[9],inactive
Cc1ccc(Cl)cc1Cl,outcome,[1],inactive
same,Potency,[2],inactive
same,outcome,[3],inactive
same,outcome,[4],inactive
same,Potency,[5],inactive
same,Potency,[6],inactive
same,Potency,[7],inactive
same,Potency,[9],inactive
NS(=O)(=O)c1cc2c(cc1Cl)NC(C1CC3C=CC1C3)NS2(=O)=O (stereo unspecified),outcome,[1],inactive
same,Potency,[2],inactive
same,outcome,[3],inactive
same,outcome,[4],inactive
same,Potency,[5],inactive
same,Potency,[6],inactive
same,Potency,[8],inactive
same,Potency,[7],inactive
CC1=CC(C)C(C=O)CC1 (stereo unspecified),outcome,[1],inactive
same,Potency,[2],inactive
same,outcome,[3],inactive
same,outcome,[4],inactive
same,Potency,[5],inactive
same,Potency,[6],inactive
same,Potency,[7],inactive
same,Potency,[9],inactive
CC(=O)Nc1ccc(S(N)(=O)=O)cc1,outcome,[1],inactive
same,Potency,[2],inactive
same,outcome,[3],inactive
same,outcome,[4],inactive
same,Potency,[5],inactive
same,Potency,[6],inactive
same,Potency,[8],inactive
same,Potency,[7],inactive
same,outcome,[10],inactive
COC(=O)c1c(Cl)c(Cl)c(C(=O)OC)c(Cl)c1Cl,outcome,[1],inactive
same,Potency,[2],inactive
same,outcome,[3],inactive
same,outcome,[4],inactive
same,Potency,[5],inactive
same,Potency,[6],inactive
same,Potency,[7],inactive
O=[N+]([O-])c1ccc(F)cc1F,outcome,[1],inactive
same,Potency,[2],inactive
same,outcome,[3],inactive
same,outcome,[4],inactive
same,Potency,[5],inactive
same,Potency,[6],inactive
same,Potency,[7],inactive
N=C(N)c1ccc(OCCCOc2ccc(C(=N)N)cc2)cc1,outcome,[1],inactive
same,Potency,[2],inactive
same,outcome,[3],inactive
same,outcome,[4],inactive
same,Potency,[5],inactive
same,Potency,[6],inactive
same,Potency,[7],inactive
same,Potency,[9],inactive
CCC=O,outcome,[1],inactive
same,Potency,[2],inactive
same,outcome,[3],inactive
same,outcome,[4],inactive
same,Potency,[5],inactive
same,Potency,[6],inactive
same,Potency,[7],inactive
NC(=O)c1ccc(N)cc1,outcome,[1],inactive
same,Potency,[2],inactive
same,outcome,[3],inactive
same,outcome,[4],inactive
same,Potency,[5],inactive
same,Potency,[6],inactive
same,Potency,[7],inactive
same,Potency,[9],inactive
CN1CC(=O)NC1=N,outcome,[1],inactive
same,Potency,[2],inactive
same,outcome,[3],inactive
same,outcome,[4],inactive
same,Potency,[5],inactive
same,Potency,[6],inactive
same,Potency,[8],inactive
same,Potency,[7],inactive
CC(C)(O)C(=O)c1ccccc1,outcome,[1],inactive
same,Potency,[2],inactive
same,outcome,[3],inactive
same,outcome,[4],inactive
same,Potency,[5],inactive
same,Potency,[6],inactive
same,Potency,[8],inactive
same,Potency,[7],inactive
same,Potency,[9],inactive
same,outcome,[10],inactive
O=C(O)Cc1ccc(CCNS(=O)(=O)c2ccc(Cl)cc2)cc1,outcome,[1],inactive
same,Potency,[2],inactive
same,outcome,[3],inactive
same,outcome,[4],inactive
same,Potency,[5],inactive
same,Potency,[6],inactive
same,Potency,[7],inactive
same,Potency,[9],inactive
CC(C)(CC(=O)O)C(=O)O,outcome,[1],inactive
same,Potency,[2],inactive
same,outcome,[3],inactive
same,outcome,[4],inactive
same,Potency,[5],inactive
same,Potency,[6],inactive
same,Potency,[8],inactive
same,Potency,[7],inactive
same,outcome,[10],inactive
O=C1CC2CC1C1CCCC21 (stereo unspecified),outcome,[1],inactive
same,Potency,[2],inactive
same,outcome,[3],inactive
same,outcome,[4],inactive
same,Potency,[5],inactive
same,Potency,[6],inactive
same,Potency,[8],27.3 µM (active)
same,Potency,[7],inactive
same,outcome,[10],inactive
O=C(O)CCCl,outcome,[1],inactive
same,Potency,[2],inactive
same,outcome,[3],inactive
same,outcome,[4],inactive
same,Potency,[5],inactive
same,Potency,[6],inactive
same,Potency,[7],inactive
CC(C[N+](C)(C)C)OC(N)=O (stereo unspecified),outcome,[1],inactive
same,Potency,[2],inactive
same,outcome,[3],inactive
same,outcome,[4],inactive
same,Potency,[5],inactive
same,Potency,[6],inactive
same,Potency,[7],inactive
FC(F)OC(Cl)C(F)(F)F (stereo unspecified),outcome,[1],inactive
same,Potency,[2],inactive
same,outcome,[3],inactive
same,outcome,[4],inactive
same,Potency,[5],inactive
same,Potency,[6],inactive
same,Potency,[7],inactive
COC(=O)[C@@H](N)Cc1ccc(O)c(O)c1,outcome,[1],inactive
same,Potency,[2],inactive
same,outcome,[3],inactive
same,outcome,[4],inactive
same,Potency,[5],inactive
same,Potency,[6],inactive
same,Potency,[8],inactive
same,Potency,[7],inactive
CN1C(=O)N(C)C(O)C1O (stereo unspecified),outcome,[1],inactive
same,Potency,[2],inactive
same,outcome,[3],inactive
same,outcome,[4],inactive
same,Potency,[5],inactive
same,Potency,[6],inactive
same,Potency,[7],inactive
same,Potency,[9],inactive
